Source: PubChem BioAssay AID425 (Sanford-Burnham Center for Chemical Genomics, 2006)
“And” between values parts separate entries of the source, which are not always exact repeats. Equal values may be shown once. Among all 110,000 compounds or so, about 190 (0.17%) were called active. The entries come from a sample that favours actives as a whole. Measured potencies and affinities stand elsewhere. A number with no mark means an inactive call. No stated cut-off is given here; in the data, active means inhibition above about 50%; inactive means the rest.

biological target: Dual specificity protein phosphatase 6 (Rattus norvegicus) (UniProt Q64346); assay: inhibition of rat DUSP6 enzyme activity – biochemical, in vitro, primary screen (AID 425); conditions: recombinant MKP-3 phosphatase activity, fluorescence; at 20 µM; stronger effect = higher value;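 further: plate controls were vehicle for no effect and reference inhibitor for full effect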
Sequence (Q64346 whole entry, looked up): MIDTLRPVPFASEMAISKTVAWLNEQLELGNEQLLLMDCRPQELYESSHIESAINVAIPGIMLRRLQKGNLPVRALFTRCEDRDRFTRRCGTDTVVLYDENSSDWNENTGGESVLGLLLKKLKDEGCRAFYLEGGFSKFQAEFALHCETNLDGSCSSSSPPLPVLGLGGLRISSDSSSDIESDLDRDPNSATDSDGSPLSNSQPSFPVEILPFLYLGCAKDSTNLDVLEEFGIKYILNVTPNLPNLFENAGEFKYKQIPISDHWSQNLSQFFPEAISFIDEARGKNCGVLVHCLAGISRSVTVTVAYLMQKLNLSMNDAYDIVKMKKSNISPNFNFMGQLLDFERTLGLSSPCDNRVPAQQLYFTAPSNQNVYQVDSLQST

| Structure (SMILES) | inhibition |
| --- | --- |
| CCc1ccc(-n2c(C)cc(/C=N/NC(=O)c3cccnc3)c2C)cc1 | 6.1% |
| O=C(/C=C/c1ccco1)Nc1ccc(Cl)c(Cl)c1 | 10.7% |
| COc1cc(F)ccc1S(=O)(=O)N1CCCCCC1 | -0.1% |
| CCN1C(=O)NC(c2cccnc2)C(C(=O)OC)=C1C (stereo not drawn) | -5.5% |
| CCOC(=O)C1(C)NC(c2cc(OC)c(OC)c(OC)c2)C2C(=O)N(CC)C(=O)C21 (stereo not drawn) | 4.9% |
| CCN(CC)CCCNC(=O)c1cc2nc(-c3ccc([N+](=O)[O-])cc3)cc(C(F)(F)F)n2n1 | 1.9% |
| Cc1ccc(S(=O)(=O)Cc2ccc(C(=O)N3CCN(c4ccc(F)cc4)CC3)o2)cc1 | -8.1% |
| O=[N+]([O-])c1ccc(C=Nc2ccc(Br)c(Cl)c2)s1 | -1.9% |
| O=C1NC(=S)N/C1=C/c1ccc2c(c1)OCO2 | 5.3% |
| CC(C)c1ccc(N2C(=O)NC(=O)/C(=C/c3ccc(Br)o3)C2=O)cc1 | 58.6% (active) |
| COc1cc(/C=C2\SC(=S)N(c3ccc(C)cc3C)C2=O)cc(Br)c1O | -2.7% |
| Cc1ccc2c(c1)C1C=CCC1C(c1ccccc1[N+](=O)[O-])N2 (stereo not drawn) | 7% |
| CCOc1ccccc1NC(=O)c1c(NC(=O)c2cccc(F)c2)sc2c1CCC(C)C2 (stereo not drawn) | 3.6% |
| Cc1c(Cl)cccc1NC(=O)C(=O)NCc1ccc2c(c1)OCO2 | 0.1% |
| CCOC(=O)Cn1nc(-c2ccccc2)nc1-c1ccccc1 | -8% |
| O=C1C=C(C(c2ccccc2)c2ccccc2)C(=O)c2ccccc21 | 6.7% |
| CC1(C)OC(=O)C(=Cc2ccc(-c3ccc(Cl)cc3Cl)o2)C(=O)O1 | 7.8% |
| Nn1c(SCC(=O)NC2CCCCC2)nnc1-c1ccccc1 | -1.2% |
| Cc1c(C)n(O)c2ccc3nonc3c12 | 2.7% |
| Cc1ccc(NC(=O)C(=O)N/N=C/c2cccs2)cc1 | 0.5% |
| COC(=O)N(C)c1nc2ccccc2s1 | -5% |

| Structure (SMILES) | inhibition |
| --- | --- |
| Cc1nc(=O)c(-c2ccccc2)c(C)n1-c1ccc(O)c(C(=O)O)c1 | -7.4% |
| Cc1ccc(S(=O)(=O)NC(=O)N2CCc3ccccc32)cc1 | 4.5% |
| Oc1oc(-c2ccccc2)nc1C=Nc1ccc(Cl)c2cccnc12 | 3.9% |
| Cc1ccc(S(=O)(=O)/N=C2/C=C(Cl)C(=O)c3ccccc32)cc1 | 52.7% (active) |
| COc1ccc(NC(=O)Cn2nnc(C(N)=O)c2N)c(OC)c1 | -7.2% |
| COc1cccc(N2C(=O)/C(=C/c3ccccc3[N+](=O)[O-])SC2=S)c1 | 3% |
| Cc1onc(-c2ccccc2Cl)c1C(=O)NCc1cccs1 | 5.5% |
| Cc1cccc(C(C)C)c1NC(=O)c1cccnc1 | -7.7% |
| Cc1ccc(C)n1-c1cc(C(=O)O)ccc1O | 32.6% |
| COc1ccc(/C=C2/SC(=O)N(CC(=O)Nc3ccc(F)c(Cl)c3)C2=O)cc1OC | 1.4% |
| COc1cc2c(C#N)c(N3CCOCC3)nc(N)c2c(N)n1 | -5.5% |
| CC(=O)Nc1ccc2c(c1)C1C=CCC1C(C(=O)O)N2 (stereo not drawn) | 3% |
| O=C1NC(=S)N/C1=C/c1cc2c(cc1Cl)OCO2 | 0.8% |
| CC(=O)c1ccc2c(c1)C1C=CCC1C(c1ccc(Cl)cc1)N2 (stereo not drawn) | 14.4% |
| CCOC(=O)c1c2c(n(Cc3ccccc3)c1C)C(=O)C(=O)c1ccc(Br)cc1-2 | 34% |
| CC(=O)c1ccc(N2C(=O)c3c(Cl)c(Cl)c(Cl)c(Cl)c3C2=O)cc1 | 1.4% |
| O=C(Nc1ccc(-c2nc3ccccc3[nH]2)cc1)c1ccc(Cl)cc1 | 5.4% |
| Cc1cc(Nc2ccccc2)n(-c2ccccc2)n1 | -6.8% |
| CC1=CC(=O)C=C/C1=N\OS(=O)(=O)c1ccccc1 | 8.7% |
| CCc1ccc(C=NC23CN4CN(CN(C4)C2)C3)s1 | -1.3% and -8.8% |
| COc1ccccc1/C=C1/C(=O)NC(=O)N(c2ccccc2OC)C1=O | -1.2% |

| Structure (SMILES) | inhibition |
| --- | --- |
| Cc1ccc2c(c1)C1C=CCC1C(C(=O)O)N2 (stereo not drawn) | 40.3% |
| Cc1nonc1NC1(O)C(=O)c2ccccc2C1=O | 106% (active) |
| Cc1nc(=O)c(-c2ccccc2)c(C)n1-c1ccc(C(=O)O)c(O)c1 | 3.2% |
| O=C(O)C1Nc2ccc3ccccc3c2C2C=CCC12 (stereo not drawn) | 91.5% (active) |
| Cc1ccc(C)n1-c1cc(C(=O)O)ccc1Cl | 101% (active) |
| CCOc1ncccc1C(=O)OCC(=O)NCCc1ccc(OC)cc1 | 1.6% |
| O=C1NC(=O)/C(=C/c2ccc(-c3ccc(O)c(C(=O)O)c3)o2)S1 | 105% (active) |
| Oc1ccc(Br)cc1C=Nc1ccc(Cl)c2cccnc12 | 14.2% |
| CCOC(=O)c1nnn(-c2nonc2N)c1CNC(C)C | 6.2% |
| COc1cc2cc(=O)n(Cc3ccccc3)c(C)c2cc1OC | 70.3% (active) |
| O=C1C(=O)c2ccccc2C(O)=C1c1ccc([N+](=O)[O-])cc1 | -1.5% |
| CCN1C(=O)N(COC(C)=O)C2C1N(COC(C)=O)C(=O)N2CC (stereo not drawn) | 3.5% |
| Cc1c(C)c2ccc(OCC(=O)c3ccc(-c4ccccc4)cc3)cc2oc1=O | 1.8% |
| O=C1c2ccccc2-c2onc3ccc(N4CCCCC4)c1c23 | 10.8% |
| O=C1C=C/C(=N\S(=O)(=O)c2ccc(F)cc2)c2ccccc21 | -2% |
| O=C1NN(c2ccccc2)C(=O)/C1=C/c1ccc(-c2ccccc2[N+](=O)[O-])o1 | 16% |
| O=C(O)c1ccc(CN2CCOCC2)cc1 | 1.1% |
| CC1(C)CC(=O)C2=C(C1)OC1=C(C(=O)CC(C)(C)C1)C2c1ccc(-c2nnc(N)s2)cc1 | 5.6% |
| CN(Cc1ccccc1)S(=O)(=O)c1ccc2[nH]c(=O)oc2c1 | -2.6% |
| O=C1/C(=C\c2cccs2)CC2CC1C/C(=C/c1cccs1)C2=O | 1.2% |
| COc1cc(C=C2C(=O)c3ccccc3C2=O)cc(Br)c1OCC(=O)O | 3.3% |
